This note sets out measurements from PubChem BioAssay AID624296 (National Center for Advancing Translational Sciences (NCATS), 2012).

In all, about 350,000 compounds went through this assay and about 9,900 (2.8%) were called active. Inconclusive results (about 15%) are left out. The call rests on the fitted dose curve; in most records, active means well fitted activation curve with a large enough effect; inconclusive means small, poorly fitted or top-dose-only effect; inactive means no such curve, though single readings can be large or run the other way. What follows is part of a selection rich in actives, with near analogues and random picks from the rest.
Potency means the concentration at half of the fitted maximal effect.

A short description of this experiment: A quantitative high throughput screen for small molecules that induce DNA re-replication in MCF 10a normal breast cells. Further: nearly all actives have a fitted effect of over 50% in size. On activity, positive = re-replication: % of control where 0% means no effect. The conditions noted are these: MCF 10A DNA re-replication, Hoechst nuclear intensity, 48 h; series mostly up to 46.1 µM; activity, positive = re-replication: at the top concentration.
In the case of `COc1ccc(C(=O)C(C)OC(=O)c2cccc(S(=O)(=O)Nc3c(C)n(C)n(-c4ccccc4)c3=O)c2)cc1` (centres undefined), the “activity, positive = re-replication” value was 1.62% (inactive).

`COC(=O)Cc1ccc(OC(=O)C2CCN(S(=O)(=O)c3ccc(OC)c(OC)c3)CC2)cc1`: the “activity, positive = re-replication” value was 3.06% (inactive).

For the compound `c1ccc2cc3c(NCCN4CCOCC4)ccnc3cc2c1`, the Potency was 4.61 µM (active).

For the compound `CC1CC(C)CN(CC(=O)N2c3ccccc3CCc3ccccc32)C1` (centres undefined), the “activity, positive = re-replication” value is 14.8% (inactive).

On to `CC1CCN(C(=S)NC(=O)c2ccccc2Br)CC1`, for which the “activity, positive = re-replication” value is 5.23% (inactive).

Consider `COc1cc(C2CC(=O)Oc3cc(OC)c(OC)c(OC)c32)cc(OC)c1OC` (centres undefined), for which the “activity, positive = re-replication” value was 2.66% (inactive).

With `Cc1ccc(N2C(=O)N3[C@@H]4c5ccccc5OC[C@@H]4[C@@H](c4ccccc4)[C@@]3(C)C2=O)cc1`, the “activity, positive = re-replication” value was 4.75% (inactive).

Turning to `O=C(COc1ccccc1F)NNC(=O)c1cc(Br)ccc1Cl`, the “activity, positive = re-replication” value was -8.12% (inactive).

As for `Cc1ccc(-c2cc(=O)c3ccc(Cl)cc3[nH]2)cc1`, the “activity, positive = re-replication” value was -6.12% (inactive).

As to `O=C(Nc1ccnc(-c2ccncc2)n1)c1cccs1`, the Potency was 0.259 µM (active).

On to `CCC(=O)Nc1ccc2nn(-c3ccc(F)cc3)nc2c1`, for which the “activity, positive = re-replication” value is 2.79% (inactive).

Turning to `Cc1ccc(CC(=O)Nc2ccc(S(=O)(=O)N3CCOCC3)cc2)cc1C`, the “activity, positive = re-replication” value was -4.17% (inactive).

`Cn1c(=O)c2c(ncn2CC(=O)N2CCN(c3ccccc3)CC2)n(C)c1=O`: the “activity, positive = re-replication” value is 0.0795% (inactive).

As for `COC(=O)c1sc(-c2ccc(C(C)(C)C)cc2)cc1NC(=O)/C=C/C(=O)O`, the Potency is 16.4 µM (active).

Regarding `Cc1nc2ccc(NC(=O)C3CCCCC3)cc2s1`, the “activity, positive = re-replication” value is -6.42% (inactive).

As for `CCN(C(=O)COC(=O)c1c(C)nn(-c2ccccc2)c1Cl)c1c(N)n(Cc2ccccc2)c(=O)[nH]c1=O`, the “activity, positive = re-replication” value is -1.57% (inactive).

For `O=C(c1snnc1-c1ccccc1)N1CCOCC1`, the Potency was 0.651 µM (active).

On to `Cc1nc2c(C(=O)NCc3ccc4c(c3)OCO4)c[nH]n2c(=O)c1Cc1ccccc1F`, for which the Potency is 7.31 µM (active).

On to `Cc1cccc(OCc2nnc(SCn3nnc4ccccc4c3=O)o2)c1`, for which the “activity, positive = re-replication” value is -2.7% (inactive).

For `Cc1ccccc1-c1cc(C(=O)NCc2cccs2)n(CC2CC(c3cccnc3)=NO2)n1` (centres undefined), the “activity, positive = re-replication” value was -25.3% (inactive).

On to `O=C1CC(c2ccccc2)C(c2ccccc2)=NN1` (centres undefined), for which the “activity, positive = re-replication” value is -1.02% (inactive).

As for `CCOc1cc(N2CCOCC2)c(OCC)cc1NC(=O)c1cc(C)nc2ccccc12`, the “activity, positive = re-replication” value is 4.26% (inactive).

Regarding `O=c1ccc2c(-c3ccccc3S(=O)(=O)O)c3ccc(O)c(O)c3oc-2c1O`, the “activity, positive = re-replication” value was -16.3% (inactive).

On to `CCC(=O)N1CCN(c2ccccc2NC(=O)COc2cccc(C)c2C)CC1`, for which the “activity, positive = re-replication” value was 11.5% (inactive).

`O=C1COc2c1ccc(O)c2O`: the “activity, positive = re-replication” value was -41.8% (inactive).

`CCOc1c(OC)cccc1C(=O)NCC1(c2ccccc2)CCCC1`: the Potency was 20.6 µM (active).

With `CC(C)(C)OC(=O)C[C@@H]1C/C=C\C[C@@H](CC(=O)NCCO)C(=O)N[C@H](Cc2c[nH]c3ccccc23)COC1=O`, the “activity, positive = re-replication” value was -0.516% (inactive).

`CCCC(=O)n1nc(-c2ccccc2)nc1N`: the “activity, positive = re-replication” value is -0.296% (inactive).

Take `Cc1ccccc1-n1c(C)cc(/C=C2\NC(=O)NC2=O)c1C`: the Potency was 25.9 µM (active).

As to `CCCc1cc(=O)[nH]c(SCC(=O)Nc2ccc(C(=O)Nc3ccccc3OC)cc2)n1`, the “activity, positive = re-replication” value is 0.255% (inactive).

In the case of `CCCc1nc2c(c(=O)c3ccccc3n2C)c(=O)n1-c1cc(C)cc(C)c1`, the “activity, positive = re-replication” value is -0.733% (inactive).

In the case of `COc1cc(NS(=O)(=O)c2ccc(NC(=S)NC(=O)c3ccccc3)cc2)nc(OC)n1`, the “activity, positive = re-replication” value was -1.53% (inactive).

In the case of `Cc1ccc2nc(N3CCN(C(=O)c4ccco4)CC3)sc2c1`, the “activity, positive = re-replication” value was 17% (inactive).

`CCOC(=O)c1sc(NC(=O)CSc2nnc(-c3ccco3)o2)c(C(=O)OCC)c1C`: the “activity, positive = re-replication” value was -3% (inactive).

For the compound `C[n+]1cccc(C(=O)O)c1`, the “activity, positive = re-replication” value is -1.63% (inactive).

Regarding `COc1ccc(CC(=O)Nc2nc(-c3ccc(F)c(F)c3)cs2)cc1OC`, the “activity, positive = re-replication” value is 3.89% (inactive).

In the case of `COc1ccc(-c2csc(NC(=O)COC(=O)c3ccc(Br)o3)n2)cc1`, the “activity, positive = re-replication” value is 0.665% (inactive).

In the case of `COC(=O)[C@]1(Cc2ccccc2)N[C@H](CN(C)S(=O)(=O)c2ccc(OC(F)(F)F)cc2)[C@@H]2C(=O)N(C)C(=O)[C@@H]21`, the “activity, positive = re-replication” value was -0.207% (inactive).

On to `CC(/C=N/NC(=O)c1cc(-c2ccc3ccccc3c2)n[nH]1)=C\c1ccco1`, for which the Potency was 7.31 µM (active).

With `COc1ccc2[nH]c3c(c2c1)CCN1C(=O)C(CC(=O)NCCc2ccccn2)C[C@H](C(=O)N2CCOCC2)[C@@]31C` (some centres undefined), the “activity, positive = re-replication” value was 1.89% (inactive).

On to `O=C(NCC1(N2CCCCC2)CCCCC1)c1cccc(S(=O)(=O)Nc2ccccc2Cl)c1`, for which the “activity, positive = re-replication” value is 17.7% (inactive).

As for `Cc1nnc(N/N=C/c2ccccn2)[nH]c1=O`, the Potency is 2.59 µM (active).

With `COc1ccc(NC(=O)c2cccc(NC(=O)c3ccco3)c2)c(OC)c1`, the “activity, positive = re-replication” value was -2.17% (inactive).

As for `Cc1cc([N+](=O)[O-])c(=O)[nH]c1C`, the “activity, positive = re-replication” value is -1.26% (inactive).

`CCC1(C)Cc2c(sc3[nH]c(=S)n(Cc4ccccc4)c(=O)c23)CO1` (centres undefined): the Potency was 13 µM (active).

Take `CN(C)CCNC(=O)c1ccc(Cl)c2cc3ccccc3nc12`: the “activity, positive = re-replication” value was 12% (inactive).

Consider `O=c1c2ccccc2ccc2ccc(P(=O)(O)O)cc12`, for which the “activity, positive = re-replication” value is -3.39% (inactive).

For `CCCc1nc2oc3c(OCC)ncnc3c2c2c1COC(C)(C)C2`, the “activity, positive = re-replication” value was 27.7% (inactive).

`O=c1c2cc(Br)ccc2nc(-c2cccc(Cl)c2)n1O`: the Potency was 2.91 µM (active).

As for `CCN(CC(=O)Nc1ccc(OC)cc1)C(=O)c1ccc(Cl)c(S(=O)(=O)N2CCCC2)c1`, the “activity, positive = re-replication” value was 11.8% (inactive).

Regarding `Cc1cc(C)c(C#N)c(SCc2[nH]nc3c2C(c2ccccc2)C(C#N)=C(N)O3)n1` (centres undefined), the “activity, positive = re-replication” value was -7.51% (inactive).

For `S=c1[nH]nc(-c2ccco2)n1/N=C/c1ccccc1`, the “activity, positive = re-replication” value is -5.89% (inactive).

For the compound `CC(=O)c1sc(NC(=O)CCN2C(=O)C3CC=CCC3C2=O)nc1-c1ccccc1` (centres undefined), the “activity, positive = re-replication” value is -0.493% (inactive).

Turning to `COc1ccc(OC(C)C(=O)NCCc2nc3ccccc3[nH]2)cc1` (centres undefined), the “activity, positive = re-replication” value was -0.913% (inactive).

With `O=C(O)c1ccc(N/N=C/c2ccc3ncccc3c2)cc1`, the “activity, positive = re-replication” value is -0.921% (inactive).

In the case of `CCOC(=O)[C@H]1[C@H]2COc3ccc(Br)cc3[C@@H]2N2C(=O)CN(C)C(=O)[C@@]12C`, the “activity, positive = re-replication” value was 46.2% (inactive).

Regarding `Cc1ccc(N=C2NC(=O)/C(=C/C=C/c3ccco3)S2)cc1C`, the Potency is 7.31 µM (active).

For `CCCn1nc(NS(=O)(=O)c2ccccc2)c2cc3cc(C)ccc3nc21`, the “activity, positive = re-replication” value is 0.575% (inactive).

Turning to `c1ccc(-c2nnc(N3CCOCC3)c3ccccc23)cc1`, the “activity, positive = re-replication” value is 21.2% (inactive).

With `COC(=O)c1c(NC(=O)COc2ccc(Cl)cc2Cl)sc2c1CC(C)(C)NC2(C)C`, the Potency was 3.26 µM (active).

In the case of `COc1ccccc1C(=O)NCC(=O)OCC(=O)NNC(=O)c1ccc(Br)cc1`, the “activity, positive = re-replication” value is -1.96% (inactive).

On to `Oc1cccc(CCc2ccccn2)c1`, for which the “activity, positive = re-replication” value is -3.55% (inactive).

Take `CCC(=O)N(Cc1cc2cc(OC)ccc2[nH]c1=O)c1ccccc1C`: the “activity, positive = re-replication” value is 11.2% (inactive).

With `CCN1CCN(C(=O)CSc2ccc(C)cc2)CC1`, the “activity, positive = re-replication” value was 0.479% (inactive).
